High-throughput results from PubChem.
Sampled rows, rich in hits. Any-hit rate of the full collection: about 2.4%.
D2 ag-1 – agonists of human D2 dopamine receptor | P14416 | HEK293 T-REx D2 cells, calcium flux agonist mode | activation, % at 2 µM | hit rate 0.53% among 340,000 | AID 485358;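 active means activation over 3 SD above normal in the single-dose calcium agonist read, cut at about 30% in these data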
Target sequence (P14416 whole entry, looked up): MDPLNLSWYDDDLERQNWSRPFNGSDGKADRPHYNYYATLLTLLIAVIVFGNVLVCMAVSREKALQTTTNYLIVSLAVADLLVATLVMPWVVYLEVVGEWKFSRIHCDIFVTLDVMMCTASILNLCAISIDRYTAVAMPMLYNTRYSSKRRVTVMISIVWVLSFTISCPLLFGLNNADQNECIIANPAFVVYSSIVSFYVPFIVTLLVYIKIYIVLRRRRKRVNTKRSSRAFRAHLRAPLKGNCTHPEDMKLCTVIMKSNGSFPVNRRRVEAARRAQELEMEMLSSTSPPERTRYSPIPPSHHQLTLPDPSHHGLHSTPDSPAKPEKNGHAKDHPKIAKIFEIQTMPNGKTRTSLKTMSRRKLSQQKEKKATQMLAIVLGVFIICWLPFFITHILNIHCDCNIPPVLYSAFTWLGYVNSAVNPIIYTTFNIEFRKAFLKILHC
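Tetracycline-induced HEK293 Trex cells with D2 receptor force-coupled to calcium signaling, plated overnight at 30 C and loaded with no-wash calcium dye. Calcium flux read kinetically for 180 s after compound addition; responses flag agonists.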
D2 PAM-1 – positive allosteric modulators of human D2 dopamine receptor; P14416; HEK293 T-REx D2, calcium flux, EC20 dopamine potentiation; potentiation, % at 10 µM; hit rate 0.34% among 340,000; AID 485347;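 active means potentiation over 3 SD above the plate norm, cut at about 30% in these data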
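Using a no-wash calcium dye in inducible, force-coupled HEK293 Trex cells expressing D2, we tracked fluorescence each second for 180 s after compound, then for 180 s after EC20 dopamine to detect augmented signalling.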
D2 PAM-2 – potentiates the human D2 dopamine receptor allosterically; P14416; DiscoveRx D2 beta-arrestin cells, luminescence, 90 min; 100% = 57 uM dopamine signal; potentiation, % (test concentration not listed); hit rate 0.23% among 360,000; in the data active means potentiation above about 50%; inconclusive means mostly about 30% to 49%
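D2 cells co-treated with compound plus 50 nM dopamine (EC20) for 90 min at 37 deg C to detect potentiation. Beta-arrestin recruitment was read as enzyme-fragment luminescence after 1 h at ambient temperature. Full response was set by 57 uM dopamine.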
D2 ag-2 – activates the human D2 dopamine receptor | DiscoveRx PathHunter D2 beta-arrestin, luminescence, 90 min; 100% = 57 uM dopamine signal | activation, % (no concentration beside the values) | hit rate 0.084% among 360,000; in the data active means activation above about 40%; inconclusive means between about 15% and that limit
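Agonist mode: compounds alone added to overnight-plated D2 PathHunter cells for 90 min at 37 C, with 57 uM final dopamine (EC100) defining full response. Beta-arrestin recruitment detected by chemiluminescent reagent, read after 1 h at ambient temperature.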
D2 antag – antagonists of human D2 dopamine receptor. HEK293 TREx D2 cells, calcium flux, dopamine EC80. inhibition, % at 10 µM. P14416. AID 485344. hit rate 2% among 340,000; in the data active means inhibition above about 30%; inactive means below that, where a call was filed
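Measurement of antagonist activity uses fluorescent calcium dye in inducible HEK293 T-REx D2 cells: 10 s baseline, compound addition with 180 s read, EC80 dopamine addition with a further 180 s read.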
Large screens that a line does not name were inactive.

CCc1ccc(CNC(=O)CN2C(=O)c3cccnc3Oc3ccc(Cl)cc32)cc1	none (no result: D2 PAM-1, D2 PAM-2, D2 ag-2, D2 antag)
CC1CCCC(NC(=O)COC(=O)c2cccc(NS(=O)(=O)/C=C/c3ccccc3)c2)C1C (configuration not stated)	D2 antag 49.8
Cc1ccc(NC(=O)Nc2nnc(SCC(=O)N3CCCCC3)s2)cc1	none (no result: D2 PAM-2, D2 ag-2, D2 antag)
O=c1c2ccccc2n(Cc2cccc(F)c2)c(=O)n1Cc1ccccc1Cl	none (no result: D2 PAM-2, D2 ag-2, D2 antag)
Cc1ccc(Cn2ccn(Cc3ccc(C)cc3)c(=O)c2=O)cc1	none (no result: D2 PAM-2, D2 ag-2, D2 antag)
CO/N=C(/CS(=O)(=O)Cc1ccccc1Cl)c1ccc(Cl)cc1Cl	D2 antag 43.1
Cc1ccc(N(CC(=O)NCc2ccc(F)cc2)S(=O)(=O)c2cccs2)cc1	D2 antag 46
COc1ccccc1N1CCN(CC(O)c2ccc3cc[nH]c3c2)CC1 (configuration not stated)	D2 ag-1 37, D2 antag 60
O=C(COC(=O)/C=C/c1ccc(OC(F)F)cc1)NC1CCCC1	D2 antag 32.2
CN(C)Cc1c(O)ccc2occ(C(=O)c3ccccc3)c12	D2 PAM-1 53.7
O=C(N/C=N/OCc1ccc(Cl)cc1Cl)NOCc1c(Cl)cccc1Cl	D2 antag 31
Cc1ccc2oc(C(=O)N(Cc3ccccc3F)C3CCS(=O)(=O)C3)c(C)c2c1 (configuration not stated)	none (no result: D2 PAM-2, D2 ag-2, D2 antag)
Nc1c(Cl)ncnc1NCc1ccccc1	D2 antag 56.1 (no result: D2 ag-1, D2 PAM-1)
CC(C)Oc1ccc(C2c3c(oc4ccccc4c3=O)C(=O)N2CCCN2CCOCC2)cc1 (configuration not stated)	none
Nc1ccc(C(=O)N/N=C\C=C\c2cccc([N+](=O)[O-])c2)cc1	D2 antag 48
CC1CN(Cc2csc(-c3ccc(Cl)cc3)n2)CC(C)O1 (configuration not stated)	D2 antag 37
O=C(c1ccco1)N1CCN(Cc2c(F)cccc2Cl)CC1	none (no result: D2 ag-1, D2 PAM-1, D2 antag)
N#CCC1c2ccccc2CCN1C(=O)Nc1ccc(C(F)(F)F)cc1 (configuration not stated)	D2 antag 64.6
Cc1ccc(NC(=O)CCS(=O)(=O)c2cc(Br)cc3c2N(C(=O)C2CC2)CC3)cc1	none (no result: D2 ag-1, D2 PAM-2, D2 ag-2, D2 antag)
O=C(COC(=O)C1=COCCO1)Nc1cc(S(=O)(=O)N2CCCCC2)ccc1Cl	none
Cc1cc(=O)c2c(o1)C(=O)c1occc1C2=O	D2 PAM-2 52, D2 ag-2 inconclusive (no result: D2 ag-1, D2 PAM-1, D2 antag)
CN=c1scc(C)n1/N=C/c1cc(Br)c(O)c(OC)c1	none
COc1cc2c(cc1OC)C(=O)C(c1ccc3c(c1)OCO3)CC2 (configuration not stated)	none (no result: D2 ag-1, D2 PAM-1, D2 antag)
Cc1ccccc1C1N(c2nccs2)C(=O)C2CCCN21 (configuration not stated)	none
CCOc1ccc(CCNC(=O)Cn2ncc3c([nH]c4ccccc43)c2=O)cc1OCC	none (no result: D2 PAM-2, D2 ag-2, D2 antag)
COc1ccc(OC)c(Nc2nc3ccccc3n3c(C)nnc23)c1	none (no result: D2 PAM-2, D2 ag-2, D2 antag)
COc1cc2c(cc1Cl)/C(=C\CCN(C)C)c1ccccc1S2	D2 antag 37
Nc1c(C(=O)N2CCOCC2)sc2nc3c(cc12)CCC3	none
CCOc1ccc(S(=O)(=O)N(C)CC(=O)NCc2ccco2)cc1	none (no result: D2 PAM-1)
COc1ccc(CCNc2oc(/C=C/c3ccc(OC)c(OC)c3)nc2C#N)cc1	none (no result: D2 ag-1, D2 PAM-2, D2 ag-2, D2 antag)
O=C(Cc1csc(Nc2nc(=S)[nH]c3ccccc23)n1)NCc1ccc(Cl)cc1	none
Cc1cccc(N2CCN(C(=O)c3oc(=O)c4ccccc4c3-c3ccccc3)CC2C)c1 (configuration not stated)	none (no result: D2 PAM-2, D2 ag-2, D2 antag)
CSc1ccc(CN2CCC(Oc3cccc(C(=O)N4CCCC4)c3)CC2)cc1	none
Cc1ccc(NC(=S)NC2CCN(Cc3ccccc3)CC2)c(C)c1	D2 antag 47
Cc1cccc(-n2cc(-c3ccccc3)c3c(NC(C)C)ncnc32)c1	none (no result: D2 PAM-2, D2 ag-2, D2 antag)
COc1cc(Nc2cc(C)nc3ncnn23)cc(OC)c1OC	D2 antag 32
COC(=O)c1[nH]c2cc(OC)ccc2c1NC(=O)CCN1CCN(c2ccccc2)CC1	D2 antag 63
COc1cc(CNc2cccc(C(=O)O)c2)cc(Br)c1OCC(=O)NC(C)(C)C	D2 antag 59.7
CC(=O)Nc1cc[n+](C(C)C(=O)c2ccc(Br)cc2)cc1 (configuration not stated)	D2 antag 53.9
O=C(Cn1c2[n+](c3ccc(C(F)(F)F)cc31)CCCCC2)c1ccc2c(c1)OCCO2	none
CCOC(=O)CSc1nnc(Cc2ccccc2)n1-c1cccc(Cl)c1	D2 PAM-1 31.9
Cc1cc(C)nc(NNS(=O)(=O)c2ccc(Cl)cc2)n1	none (no result: D2 ag-1, D2 PAM-1, D2 antag)
COc1ccccc1N1CCN(C2CCN(C(=O)COc3ccccc3)CC2)CC1	D2 antag 89.8
COc1ccc(C(C)=O)cc1COC(=O)CSCC(=O)Nc1ccc(C)cc1	D2 antag 30
Cc1cc(OCC(=O)Nc2ccc(C(=O)OC3CCCCC3)cc2)cc(C)c1Cl	none (no result: D2 PAM-2, D2 ag-2, D2 antag)
COc1cc2ccccc2cc1C(=O)N1CCN(c2nc3ccc(F)cc3s2)CC1	none (no result: D2 PAM-2, D2 ag-2, D2 antag)
CCS(=O)(=O)N1CC(=O)N(c2cccc(Cl)c2)C(C)(C(=O)NC2CCCCCC2)C1 (configuration not stated)	none (no result: D2 PAM-2, D2 ag-2, D2 antag)
CC(O)C(O)C(O)C(O)C1NCCS1 (configuration not stated)	D2 antag 79
CC1CCc2onc(C(=O)N3CCN(c4ccc(Cl)cc4)CC3)c2C1 (configuration not stated)	none (no result: D2 PAM-2, D2 ag-2, D2 antag)
COC(=O)c1cc(NC(=O)Cc2cc(OC)c(OC)c(OC)c2)cc(C(=O)OC)c1	D2 antag 40.3
CN(C)S(=O)(=O)c1cccc(NC(=O)CNc2cccc(S(=O)(=O)N3CCCCC3)c2)c1	none (no result: D2 ag-1, D2 PAM-1, D2 antag)
CCCCCC[N+](C)(C)CC/C=C1/c2ccccc2Sc2ccc(Cl)cc21	D2 antag 75
COc1ccc(C)cc1NC(=O)C(CCSC)NS(=O)(=O)c1ccc2c(c1)oc(=O)n2C (configuration not stated)	none (no result: D2 ag-1, D2 PAM-2, D2 ag-2, D2 antag)
S=C(c1c[nH]c2ccc(Br)cc12)N1CCOCC1	D2 antag 38
O=C(Nc1nccs1)c1nc[nH]c1C(=O)N1CCc2ccccc2C1	none
COc1ccc([N+](=O)[O-])cc1NC(=O)Cn1ccsc1=N	D2 antag 30.8
Cc1ccc(S(=O)(=O)c2c(O)cc(C)c(NS(=O)(=O)c3ccc(Br)cc3)c2C)cc1	none (no result: D2 PAM-2, D2 ag-2, D2 antag)
N#Cc1c(/N=C/C=C/c2ccccc2)sc2c1CCCC2	D2 PAM-1 31, D2 ag-2 inconclusive
O=C(O)CN=C1CC(c2ccccc2)CC(=O)/C1=C(/O)CCCN1C(=O)c2ccccc2C1=O (configuration not stated)	D2 PAM-1 31
O=C(Nc1ccnn1C1CCN(CCCc2ccccc2)CC1)c1cccc(F)c1	D2 ag-1 34
O=C1CSC(c2ccccc2)N1CC12CC3CC(CC(O)(C3)C1)C2 (configuration not stated)	D2 antag 37
CC(C)c1noc(-c2ccccc2OCC(=O)Nc2cccc([N+](=O)[O-])c2)n1	none (no result: D2 PAM-2, D2 ag-2, D2 antag)
O=C(c1cc(-c2ccc(F)cc2)on1)N1CCCCCC1	D2 PAM-1 33.6
CC1CCCC(NC(=O)c2cn(C)c3ccc(S(=O)(=O)N4CCCC4)cc3c2=O)C1C (configuration not stated)	D2 antag 31 (no result: D2 PAM-2, D2 ag-2)
